Laboratory results as given in the supplement of paper PMC3545927.
Some of the results follow. The true hit rate is not given.

Target: furin, P09958
Experiment: furin cleavage Z-score vs untreated control; higher = more cleavage, active = 3.5 or more, inactive = 1 or less, 8 variable residues between constant flanks
Procedure, shortened: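 The cleavage Z-score was derived for purified furin acting on 8-mer peptides held on magnetic beads and fused to a cDNA oligonucleotide. Digests lasted 7.5, 15 or 30 min at 1:10 enzyme:substrate in 50 mM HEPES pH 7.5 with CaCl2 and NaCl. Sequencing counts of released DNA, log-transformed against furin-free reactions, were lowess-adjusted and scaled by median absolute deviation.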

furin, P09958, sequence (P09958 whole entry): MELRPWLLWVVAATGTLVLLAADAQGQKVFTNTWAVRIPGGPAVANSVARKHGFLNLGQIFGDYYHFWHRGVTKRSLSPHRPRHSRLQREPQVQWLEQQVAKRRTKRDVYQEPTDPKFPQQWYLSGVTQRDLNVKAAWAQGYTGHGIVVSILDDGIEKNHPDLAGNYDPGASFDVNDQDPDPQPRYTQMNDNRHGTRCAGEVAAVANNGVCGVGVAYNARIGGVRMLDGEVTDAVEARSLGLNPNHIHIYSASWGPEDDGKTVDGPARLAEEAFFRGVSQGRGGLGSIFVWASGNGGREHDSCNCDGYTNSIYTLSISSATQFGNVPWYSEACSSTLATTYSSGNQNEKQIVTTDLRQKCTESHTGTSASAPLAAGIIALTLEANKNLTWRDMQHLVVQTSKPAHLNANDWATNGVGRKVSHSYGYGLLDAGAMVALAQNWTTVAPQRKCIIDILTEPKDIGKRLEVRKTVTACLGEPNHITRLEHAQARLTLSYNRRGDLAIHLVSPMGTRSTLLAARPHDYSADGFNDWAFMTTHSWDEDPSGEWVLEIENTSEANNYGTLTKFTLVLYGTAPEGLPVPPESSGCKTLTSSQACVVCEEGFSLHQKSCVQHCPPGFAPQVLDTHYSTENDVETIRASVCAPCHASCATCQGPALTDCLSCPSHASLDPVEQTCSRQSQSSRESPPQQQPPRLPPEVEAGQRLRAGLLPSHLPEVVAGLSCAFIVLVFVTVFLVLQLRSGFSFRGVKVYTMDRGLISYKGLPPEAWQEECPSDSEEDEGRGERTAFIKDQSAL

CAGVWRVDGIAGNASASA [HC1169]
furin cleavage Z-score (7.5 min): -0.937 (inactive)
furin cleavage Z-score (15 min): 0.416 (inactive)
furin cleavage Z-score (30 min): -0.826 (inactive)

CANCTTPCSGAGNASASA [HC1961]
furin cleavage Z-score (7.5 min): -0.578 (inactive)
furin cleavage Z-score (15 min): -3.89 (inactive)
furin cleavage Z-score (30 min): 1.28

CARVARTVDRAGNASASA [FS-2469]
furin cleavage Z-score (7.5 min): 5.8 (active)
furin cleavage Z-score (15 min): 7.75 (active)
furin cleavage Z-score (30 min): 8.43 (active)

CARGYKGVWRAGNASASA [HC1167]
furin cleavage Z-score (7.5 min): 0.51 (inactive)
furin cleavage Z-score (15 min): 0.617 (inactive)
furin cleavage Z-score (30 min): -0.00561 (inactive)

CARPAREVDRAGNASASA [FS-2356]
furin cleavage Z-score (7.5 min): 5.34 (active)
furin cleavage Z-score (15 min): 5.29 (active)
furin cleavage Z-score (30 min): 4.96 (active)

CARHARFGKKAGNASASA [FS-2210]
furin cleavage Z-score (7.5 min): 0.851 (inactive)
furin cleavage Z-score (15 min): -1.52 (inactive)
furin cleavage Z-score (30 min): 1.21

CAMKYEIASEAGNASASA [NG5]
furin cleavage Z-score (7.5 min): -0.26 (inactive)
furin cleavage Z-score (15 min): -1.67 (inactive)
furin cleavage Z-score (30 min): 0.146 (inactive)

CARHARQASEAGNASASA [FS-3155]
furin cleavage Z-score (7.5 min): 1.74
furin cleavage Z-score (15 min): 4.48 (active)
furin cleavage Z-score (30 min): 5.03 (active)

CARHRKNVDRAGNASASA [FS-1716]
furin cleavage Z-score (7.5 min): -0.386 (inactive)
furin cleavage Z-score (15 min): 1.53
furin cleavage Z-score (30 min): 1.32

CARHARNVDRAGNASASA [FS-1953]
furin cleavage Z-score (7.5 min): 6.92 (active)
furin cleavage Z-score (15 min): 10.7 (active)
furin cleavage Z-score (30 min): 9.36 (active)

CATPPCSGSWAGNASASA [HC1859]
furin cleavage Z-score (7.5 min): -0.56 (inactive)
furin cleavage Z-score (15 min): -0.533 (inactive)
furin cleavage Z-score (30 min): -0.721 (inactive)

CAFLLLADARAGNASASA [HC522]
furin cleavage Z-score (7.5 min): -0.934 (inactive)
furin cleavage Z-score (15 min): -0.696 (inactive)
furin cleavage Z-score (30 min): -0.66 (inactive)

CAPLLYRLGAAGNASASA [HC972]
furin cleavage Z-score (7.5 min): 0.619 (inactive)
furin cleavage Z-score (15 min): -1.01 (inactive)
furin cleavage Z-score (30 min): 0.0559 (inactive)

CAMAKNEVFCAGNASASA [HC1440]
furin cleavage Z-score (7.5 min): 0.471 (inactive)
furin cleavage Z-score (15 min): 0.162 (inactive)
furin cleavage Z-score (30 min): 0.531 (inactive)

CAGCNCSIYPAGNASASA [HC312]
furin cleavage Z-score (7.5 min): 0.264 (inactive)
furin cleavage Z-score (15 min): -0.894 (inactive)
furin cleavage Z-score (30 min): 0.418 (inactive)

CAIVARNHRDAGNASASA [FS-1537]
furin cleavage Z-score (7.5 min): 4.29 (active)
furin cleavage Z-score (15 min): 3.17
furin cleavage Z-score (30 min): 2.88

CAITARYHRDAGNASASA [FS-805]
furin cleavage Z-score (7.5 min): 2.27
furin cleavage Z-score (15 min): 3.38
furin cleavage Z-score (30 min): 4.17 (active)

CASSRRDSSWAGNASASA [FS-3138]
furin cleavage Z-score (7.5 min): -0.452 (inactive)
furin cleavage Z-score (15 min): -0.483 (inactive)
furin cleavage Z-score (30 min): -0.978 (inactive)

CARKPKRKRWAGNASASA [FS-1400]
furin cleavage Z-score (7.5 min): 8.47 (active)
furin cleavage Z-score (15 min): 10.9 (active)
furin cleavage Z-score (30 min): 7.59 (active)

CAGKRRSRRQAGNASASA [FS-1456]
furin cleavage Z-score (7.5 min): 9.9 (active)
furin cleavage Z-score (15 min): 10.6 (active)
furin cleavage Z-score (30 min): 6.67 (active)

CATTPCSGRWAGNASASA [HC1913]
furin cleavage Z-score (7.5 min): -1.94 (inactive)
furin cleavage Z-score (15 min): 0.288 (inactive)
furin cleavage Z-score (30 min): -0.595 (inactive)

CASKRRDKRWAGNASASA [FS-193]
furin cleavage Z-score (7.5 min): 8.33 (active)
furin cleavage Z-score (15 min): 9.38 (active)
furin cleavage Z-score (30 min): 9.36 (active)

CAHKHRSNRQAGNASASA [FS-1337]
furin cleavage Z-score (7.5 min): 1.05
furin cleavage Z-score (15 min): 3.88 (active)
furin cleavage Z-score (30 min): 1.67

CARKPRVKRPAGNASASA [FS-1261]
furin cleavage Z-score (7.5 min): 1.31
furin cleavage Z-score (15 min): 0.832 (inactive)
furin cleavage Z-score (30 min): 1.57

CAPWNRKNRQAGNASASA [FS-1604]
furin cleavage Z-score (7.5 min): -0.25 (inactive)
furin cleavage Z-score (15 min): 0.846 (inactive)
furin cleavage Z-score (30 min): 3.14

CAWDWICEVLAGNASASA [HC1151]
furin cleavage Z-score (7.5 min): -0.473 (inactive)
furin cleavage Z-score (15 min): 1.19
furin cleavage Z-score (30 min): 1.97

CAIPFYGKAIAGNASASA [HC847]
furin cleavage Z-score (7.5 min): -0.737 (inactive)
furin cleavage Z-score (15 min): -1.38 (inactive)
furin cleavage Z-score (30 min): 0.0496 (inactive)

CAGGRAAICGAGNASASA [HC1628]
furin cleavage Z-score (7.5 min): -1.4 (inactive)
furin cleavage Z-score (15 min): -1.23 (inactive)
furin cleavage Z-score (30 min): -0.629 (inactive)

CATRDPTTPLAGNASASA [HC1563]
furin cleavage Z-score (7.5 min): 0.197 (inactive)
furin cleavage Z-score (15 min): -2.67 (inactive)
furin cleavage Z-score (30 min): -1.41 (inactive)

CAPIIQRLHGAGNASASA [HC1601]
furin cleavage Z-score (7.5 min): -1.06 (inactive)
furin cleavage Z-score (15 min): -0.433 (inactive)
furin cleavage Z-score (30 min): -1.21 (inactive)

CANVVRARRQAGNASASA [FS-698]
furin cleavage Z-score (7.5 min): 12.8 (active)
furin cleavage Z-score (15 min): 12 (active)
furin cleavage Z-score (30 min): 10.3 (active)

CASKRRARRQAGNASASA [FS-1487]
furin cleavage Z-score (7.5 min): 7.99 (active)
furin cleavage Z-score (15 min): 8.93 (active)
furin cleavage Z-score (30 min): 6.94 (active)

CASKRRSRRQAGNASASA [FS-1412]
furin cleavage Z-score (7.5 min): 8.55 (active)
furin cleavage Z-score (15 min): 8.01 (active)
furin cleavage Z-score (30 min): 5.96 (active)

CANVVTSTWVAGNASASA [HC2161]
furin cleavage Z-score (7.5 min): -0.344 (inactive)
furin cleavage Z-score (15 min): 0.91 (inactive)
furin cleavage Z-score (30 min): 0.172 (inactive)

CAPPHSAKSKAGNASASA [HC1417]
furin cleavage Z-score (7.5 min): -1.76 (inactive)
furin cleavage Z-score (15 min): -0.582 (inactive)
furin cleavage Z-score (30 min): -0.397 (inactive)

CATTPCSGSVAGNASASA [HC1930]
furin cleavage Z-score (7.5 min): 0.2 (inactive)
furin cleavage Z-score (15 min): 0.581 (inactive)
furin cleavage Z-score (30 min): 1.22

CAKARRPEGRAGNASASA [HC194]
furin cleavage Z-score (7.5 min): -0.782 (inactive)
furin cleavage Z-score (15 min): -1.19 (inactive)
furin cleavage Z-score (30 min): -0.268 (inactive)

CANTCVTQTVAGNASASA [HC888]
furin cleavage Z-score (7.5 min): -0.737 (inactive)
furin cleavage Z-score (15 min): -1.07 (inactive)
furin cleavage Z-score (30 min): -1.56 (inactive)

CAIASLMAFTAGNASASA [HC1054]
furin cleavage Z-score (7.5 min): -0.654 (inactive)
furin cleavage Z-score (15 min): -1.12 (inactive)
furin cleavage Z-score (30 min): 0.0832 (inactive)

CARTKKAKMKAGNASASA [FS-2823]
furin cleavage Z-score (7.5 min): -1.45 (inactive)
furin cleavage Z-score (15 min): -0.415 (inactive)
furin cleavage Z-score (30 min): -0.644 (inactive)

CARTKRSAFFAGNASASA [FS-2190]
furin cleavage Z-score (7.5 min): 7.39 (active)
furin cleavage Z-score (15 min): 8.86 (active)
furin cleavage Z-score (30 min): 9.07 (active)

CARDDRSTSFAGNASASA [FS-1689]
furin cleavage Z-score (7.5 min): 1.2
furin cleavage Z-score (15 min): -0.677 (inactive)
furin cleavage Z-score (30 min): 2.85

CARTKRLTAQAGNASASA [FS-2314]
furin cleavage Z-score (7.5 min): -0.31 (inactive)
furin cleavage Z-score (15 min): 0.417 (inactive)
furin cleavage Z-score (30 min): 1.3

CARTKRDYDFAGNASASA [FS-2313]
furin cleavage Z-score (7.5 min): 5.48 (active)
furin cleavage Z-score (15 min): 7.94 (active)
furin cleavage Z-score (30 min): 9.08 (active)

CARTKRYFAKAGNASASA [FS-1976]
furin cleavage Z-score (7.5 min): 0.407 (inactive)
furin cleavage Z-score (15 min): 1.7
furin cleavage Z-score (30 min): 4.11 (active)

CAGLKRGGAKAGNASASA [DV6]
furin cleavage Z-score (7.5 min): 0.716 (inactive)
furin cleavage Z-score (15 min): 0.513 (inactive)
furin cleavage Z-score (30 min): -0.692 (inactive)

CARTKRLAIFAGNASASA [FS-3107]
furin cleavage Z-score (7.5 min): 3.35
furin cleavage Z-score (15 min): 5.86 (active)
furin cleavage Z-score (30 min): 5.79 (active)
